Experiments:
Assay in all cases: DAPPL (digital affinity profiling via proximity ligation, sequencing); 10 mM Tris-HCl pH 7.5, 50 mM NaCl, 1 mM DTT, 4% glycerol, room temperature, 30 min; GST-TFs on glutathione beads, 16-mer random dsDNA library, 0.1% formaldehyde crosslink after washing; high values mean tight binding
[1] = biological target: T1, FLI1 (Homo sapiens, UniProt Q01543 1-452); conditions: protein: recombinant; tags: N-terminal GST; dsDNA, one strand shown
T1 sequence: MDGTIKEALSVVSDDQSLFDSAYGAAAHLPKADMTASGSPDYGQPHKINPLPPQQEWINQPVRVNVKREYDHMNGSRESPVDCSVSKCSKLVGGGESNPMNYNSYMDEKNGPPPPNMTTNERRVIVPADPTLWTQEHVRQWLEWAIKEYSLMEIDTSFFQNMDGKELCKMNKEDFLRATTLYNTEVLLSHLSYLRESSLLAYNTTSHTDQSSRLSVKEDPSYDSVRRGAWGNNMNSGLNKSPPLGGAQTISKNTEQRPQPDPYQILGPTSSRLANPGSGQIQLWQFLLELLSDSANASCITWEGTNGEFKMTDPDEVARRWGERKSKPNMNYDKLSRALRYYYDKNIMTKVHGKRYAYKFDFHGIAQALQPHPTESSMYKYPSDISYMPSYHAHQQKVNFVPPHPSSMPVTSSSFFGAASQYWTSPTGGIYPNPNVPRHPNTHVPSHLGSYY
Summary of the method: (§1)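 Binding signal is defined as a hexamer's read frequency for one factor over its frequency for the tag-only sample. To obtain reads, GST-fused human transcription factors were expressed in yeast, captured on glutathione beads, barcoded with DNA and pooled with that sample. Pools met 200 nmole of a 16-mer random double-stranded DNA library in Tris/NaCl/DTT/glycerol buffer for 30 min at room temperature before washing, 0.1% formaldehyde crosslinking, proximity ligation (BsaI/T4 ligase, 1 h, 37 °C), PCR and Illumina NextSeq500 sequencing.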

[2] = biological target: T2, ELK1 (Homo sapiens, UniProt P19419 1-428); conditions: protein: recombinant; tags: N-terminal GST; dsDNA, one strand shown
T2 sequence: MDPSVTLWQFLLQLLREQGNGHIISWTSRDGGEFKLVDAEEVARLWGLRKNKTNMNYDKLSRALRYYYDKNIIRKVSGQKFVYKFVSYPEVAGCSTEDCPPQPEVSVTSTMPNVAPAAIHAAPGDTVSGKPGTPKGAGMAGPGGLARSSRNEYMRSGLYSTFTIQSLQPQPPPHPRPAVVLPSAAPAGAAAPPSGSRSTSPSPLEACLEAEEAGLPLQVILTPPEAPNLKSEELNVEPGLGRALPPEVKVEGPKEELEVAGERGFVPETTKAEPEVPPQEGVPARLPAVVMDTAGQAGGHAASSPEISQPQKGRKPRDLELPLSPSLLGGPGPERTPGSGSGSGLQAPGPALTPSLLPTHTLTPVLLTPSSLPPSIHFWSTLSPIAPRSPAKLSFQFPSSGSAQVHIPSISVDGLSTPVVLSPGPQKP
Summary of the method: as §1

[3] = biological target: T3, GABPA (Homo sapiens, UniProt Q06546 1-454); conditions: protein: recombinant; tags: N-terminal GST; dsDNA, one strand shown
T3 sequence: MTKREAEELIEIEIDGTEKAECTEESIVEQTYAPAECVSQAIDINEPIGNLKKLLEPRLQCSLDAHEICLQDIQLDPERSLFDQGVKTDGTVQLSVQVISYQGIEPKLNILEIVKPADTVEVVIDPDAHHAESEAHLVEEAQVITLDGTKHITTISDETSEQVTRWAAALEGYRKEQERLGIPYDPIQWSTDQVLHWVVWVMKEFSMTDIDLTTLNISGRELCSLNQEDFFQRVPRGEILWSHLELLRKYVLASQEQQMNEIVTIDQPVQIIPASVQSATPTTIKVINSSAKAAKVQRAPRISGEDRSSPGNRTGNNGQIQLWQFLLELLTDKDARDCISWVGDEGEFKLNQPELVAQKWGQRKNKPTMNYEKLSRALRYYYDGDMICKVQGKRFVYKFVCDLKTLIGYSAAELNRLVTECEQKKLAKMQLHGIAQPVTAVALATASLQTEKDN
Summary of the method: as §1

[4] = biological target: T4, ERG (Homo sapiens, UniProt P11308 1-479); conditions: protein: recombinant; tags: N-terminal GST; dsDNA, one strand shown
T4 sequence: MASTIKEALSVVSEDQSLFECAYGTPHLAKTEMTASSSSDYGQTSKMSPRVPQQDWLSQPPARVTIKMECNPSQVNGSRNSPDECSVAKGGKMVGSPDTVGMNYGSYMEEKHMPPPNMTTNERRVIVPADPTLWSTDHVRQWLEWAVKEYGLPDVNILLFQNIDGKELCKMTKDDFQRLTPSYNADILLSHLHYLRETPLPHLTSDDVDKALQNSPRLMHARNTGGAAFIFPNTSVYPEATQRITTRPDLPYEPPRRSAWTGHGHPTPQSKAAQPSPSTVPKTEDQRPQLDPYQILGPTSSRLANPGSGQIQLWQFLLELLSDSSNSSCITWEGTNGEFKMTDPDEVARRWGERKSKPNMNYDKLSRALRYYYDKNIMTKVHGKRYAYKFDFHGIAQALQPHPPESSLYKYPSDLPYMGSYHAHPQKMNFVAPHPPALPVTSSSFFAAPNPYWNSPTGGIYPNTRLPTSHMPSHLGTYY
Summary of the method: as §1

[5] = biological target: ELF1 (Homo sapiens, UniProt P32519 1-619); conditions: protein: recombinant; tags: N-terminal GST; dsDNA, one strand shown
ELF1, sequence (P32519 whole entry): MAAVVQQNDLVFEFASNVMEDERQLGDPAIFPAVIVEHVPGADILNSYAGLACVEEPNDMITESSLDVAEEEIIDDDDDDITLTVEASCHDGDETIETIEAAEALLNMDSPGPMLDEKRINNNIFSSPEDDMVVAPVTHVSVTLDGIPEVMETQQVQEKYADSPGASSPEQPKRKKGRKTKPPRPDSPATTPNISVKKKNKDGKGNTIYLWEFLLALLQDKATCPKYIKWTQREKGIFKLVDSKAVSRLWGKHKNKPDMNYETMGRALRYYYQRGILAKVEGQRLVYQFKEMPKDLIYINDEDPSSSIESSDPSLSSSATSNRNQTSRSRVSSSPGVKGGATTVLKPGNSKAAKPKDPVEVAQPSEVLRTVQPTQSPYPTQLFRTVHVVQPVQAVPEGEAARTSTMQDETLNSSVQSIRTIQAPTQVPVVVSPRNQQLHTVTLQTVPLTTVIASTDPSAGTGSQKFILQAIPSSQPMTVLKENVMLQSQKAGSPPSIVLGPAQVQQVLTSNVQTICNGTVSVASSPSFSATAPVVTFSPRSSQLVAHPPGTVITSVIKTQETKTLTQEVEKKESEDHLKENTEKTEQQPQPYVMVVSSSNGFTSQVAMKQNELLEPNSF
Summary of the method: as §1

[6] = biological target: T5, EHF (Homo sapiens, UniProt Q9NZC4 1-300); conditions: protein: recombinant; tags: N-terminal GST; dsDNA, one strand shown
T5 sequence: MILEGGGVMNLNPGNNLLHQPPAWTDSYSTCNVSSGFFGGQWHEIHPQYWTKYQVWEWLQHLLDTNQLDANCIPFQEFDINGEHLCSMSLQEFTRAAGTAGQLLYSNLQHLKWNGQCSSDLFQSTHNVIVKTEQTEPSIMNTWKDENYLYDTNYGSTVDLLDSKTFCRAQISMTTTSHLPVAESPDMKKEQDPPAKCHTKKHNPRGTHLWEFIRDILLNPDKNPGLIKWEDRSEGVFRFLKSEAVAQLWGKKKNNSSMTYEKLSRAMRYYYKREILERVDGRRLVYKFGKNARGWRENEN
Summary of the method: as §1

[7] = biological target: SPI1 (Homo sapiens, UniProt P17947 1-270); conditions: protein: recombinant; tags: N-terminal GST; dsDNA, one strand shown
Summary of the method: as §1

[8] = biological target: SPIB (Homo sapiens, UniProt Q01892 1-262); conditions: protein: recombinant; tags: N-terminal GST; dsDNA, one strand shown
SPIB, sequence (Q01892 whole entry): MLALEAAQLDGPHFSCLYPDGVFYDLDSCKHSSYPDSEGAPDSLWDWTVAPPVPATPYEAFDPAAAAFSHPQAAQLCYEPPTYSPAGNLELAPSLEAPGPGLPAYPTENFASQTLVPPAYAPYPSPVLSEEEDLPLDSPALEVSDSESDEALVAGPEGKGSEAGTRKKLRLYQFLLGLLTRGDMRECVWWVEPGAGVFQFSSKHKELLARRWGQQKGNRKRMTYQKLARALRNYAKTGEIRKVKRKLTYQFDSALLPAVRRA
Summary of the method: as §1

[9] = biological target: T6, ELK3 (Homo sapiens, UniProt P41970 1-407); conditions: protein: recombinant; tags: N-terminal GST; dsDNA, one strand shown
T6 sequence: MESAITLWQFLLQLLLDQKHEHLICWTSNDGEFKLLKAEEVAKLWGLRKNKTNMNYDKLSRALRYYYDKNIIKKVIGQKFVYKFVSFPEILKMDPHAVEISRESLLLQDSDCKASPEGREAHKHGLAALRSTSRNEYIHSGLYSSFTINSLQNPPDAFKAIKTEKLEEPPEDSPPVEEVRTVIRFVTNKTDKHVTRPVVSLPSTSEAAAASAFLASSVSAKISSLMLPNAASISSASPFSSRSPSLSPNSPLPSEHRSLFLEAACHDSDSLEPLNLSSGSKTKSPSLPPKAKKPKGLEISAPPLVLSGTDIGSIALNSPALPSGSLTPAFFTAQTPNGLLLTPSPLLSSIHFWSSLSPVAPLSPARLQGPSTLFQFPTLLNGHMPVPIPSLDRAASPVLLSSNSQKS
Summary of the method: as §1

[10] = biological target: T7, FEV (Homo sapiens, UniProt Q99581 1-238); conditions: protein: recombinant; tags: N-terminal GST; dsDNA, one strand shown
T7 sequence: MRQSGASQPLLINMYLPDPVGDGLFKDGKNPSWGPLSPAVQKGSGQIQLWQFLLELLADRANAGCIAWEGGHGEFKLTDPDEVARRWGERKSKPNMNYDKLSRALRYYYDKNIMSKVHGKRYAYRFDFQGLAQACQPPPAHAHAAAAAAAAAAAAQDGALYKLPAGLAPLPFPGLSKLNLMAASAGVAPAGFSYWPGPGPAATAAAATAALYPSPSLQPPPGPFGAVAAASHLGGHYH
Summary of the method: as §1

[11] = biological target: ETV5 (Homo sapiens, UniProt P41161 1-510); conditions: protein: recombinant; tags: N-terminal GST; dsDNA, one strand shown
ETV5, sequence (P41161 whole entry): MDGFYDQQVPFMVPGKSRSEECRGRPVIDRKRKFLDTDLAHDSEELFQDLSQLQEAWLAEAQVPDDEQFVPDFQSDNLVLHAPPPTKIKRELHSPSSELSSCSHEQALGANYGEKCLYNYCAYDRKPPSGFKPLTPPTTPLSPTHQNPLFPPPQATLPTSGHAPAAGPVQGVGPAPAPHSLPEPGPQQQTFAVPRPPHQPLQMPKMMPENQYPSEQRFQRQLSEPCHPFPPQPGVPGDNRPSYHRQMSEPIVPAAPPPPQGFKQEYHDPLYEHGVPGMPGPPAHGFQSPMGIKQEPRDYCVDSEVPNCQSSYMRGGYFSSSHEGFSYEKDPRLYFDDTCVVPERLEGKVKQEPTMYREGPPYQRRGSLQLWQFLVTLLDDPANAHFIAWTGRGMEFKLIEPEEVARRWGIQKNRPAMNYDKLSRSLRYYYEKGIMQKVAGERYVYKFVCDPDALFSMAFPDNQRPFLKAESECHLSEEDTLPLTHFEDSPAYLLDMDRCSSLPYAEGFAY
Summary of the method: as §1

[12] = biological target: HSF1 (Homo sapiens, UniProt Q00613 1-529); conditions: protein: recombinant; tags: N-terminal GST; chain copies: 3; dsDNA, one strand shown
HSF1, sequence (Q00613 whole entry): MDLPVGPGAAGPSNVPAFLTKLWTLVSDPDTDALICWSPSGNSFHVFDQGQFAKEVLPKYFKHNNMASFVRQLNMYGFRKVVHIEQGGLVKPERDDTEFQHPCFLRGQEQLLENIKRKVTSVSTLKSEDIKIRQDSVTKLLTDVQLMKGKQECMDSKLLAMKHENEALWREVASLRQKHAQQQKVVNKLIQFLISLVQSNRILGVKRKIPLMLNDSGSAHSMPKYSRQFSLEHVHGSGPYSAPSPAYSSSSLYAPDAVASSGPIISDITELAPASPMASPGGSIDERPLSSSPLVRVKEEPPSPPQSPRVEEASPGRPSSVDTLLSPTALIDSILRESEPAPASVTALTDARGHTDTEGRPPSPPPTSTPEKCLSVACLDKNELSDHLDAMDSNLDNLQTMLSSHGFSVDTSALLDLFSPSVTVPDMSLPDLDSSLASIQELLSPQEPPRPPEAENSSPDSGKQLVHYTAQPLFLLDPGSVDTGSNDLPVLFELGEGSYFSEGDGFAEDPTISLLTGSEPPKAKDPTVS
Summary of the method: as §1

[13] = biological target: T8, SPIC (Homo sapiens, UniProt Q8N5J4 1-248); conditions: protein: recombinant; tags: N-terminal GST; dsDNA, one strand shown
T8 sequence: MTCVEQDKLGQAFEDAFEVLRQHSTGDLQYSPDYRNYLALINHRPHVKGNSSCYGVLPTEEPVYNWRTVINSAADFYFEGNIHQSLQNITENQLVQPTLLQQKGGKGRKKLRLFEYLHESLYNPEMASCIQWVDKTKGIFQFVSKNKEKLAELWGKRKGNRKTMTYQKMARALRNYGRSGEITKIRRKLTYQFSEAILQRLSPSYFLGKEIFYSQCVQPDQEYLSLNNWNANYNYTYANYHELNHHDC
Summary of the method: as §1

[14] = biological target: ELF4 (Homo sapiens, UniProt Q99607 1-663); conditions: protein: recombinant; tags: N-terminal GST; dsDNA, one strand shown
ELF4, sequence (Q99607 whole entry): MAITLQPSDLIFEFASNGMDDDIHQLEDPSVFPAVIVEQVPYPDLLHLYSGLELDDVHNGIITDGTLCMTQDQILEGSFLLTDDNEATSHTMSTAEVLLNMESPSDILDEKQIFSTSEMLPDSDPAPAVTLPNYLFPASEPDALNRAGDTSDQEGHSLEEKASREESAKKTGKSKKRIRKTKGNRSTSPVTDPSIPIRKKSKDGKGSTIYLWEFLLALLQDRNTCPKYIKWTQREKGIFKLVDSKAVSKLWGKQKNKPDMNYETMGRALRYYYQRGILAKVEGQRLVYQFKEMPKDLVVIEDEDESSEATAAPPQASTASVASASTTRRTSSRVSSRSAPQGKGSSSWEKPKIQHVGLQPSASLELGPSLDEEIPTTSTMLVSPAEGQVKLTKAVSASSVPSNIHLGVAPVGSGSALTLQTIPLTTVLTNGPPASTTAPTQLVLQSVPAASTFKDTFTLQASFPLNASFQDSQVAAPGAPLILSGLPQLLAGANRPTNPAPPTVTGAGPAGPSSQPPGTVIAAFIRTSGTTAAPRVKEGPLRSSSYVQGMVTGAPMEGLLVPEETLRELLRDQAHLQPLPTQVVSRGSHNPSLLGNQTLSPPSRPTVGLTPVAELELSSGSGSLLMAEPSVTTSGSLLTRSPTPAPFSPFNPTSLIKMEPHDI
Summary of the method: as §1

[15] = biological target: T9, ELK4 (Homo sapiens, UniProt P28324-2 1-405); conditions: protein: recombinant; tags: N-terminal GST; dsDNA, one strand shown
T9 sequence: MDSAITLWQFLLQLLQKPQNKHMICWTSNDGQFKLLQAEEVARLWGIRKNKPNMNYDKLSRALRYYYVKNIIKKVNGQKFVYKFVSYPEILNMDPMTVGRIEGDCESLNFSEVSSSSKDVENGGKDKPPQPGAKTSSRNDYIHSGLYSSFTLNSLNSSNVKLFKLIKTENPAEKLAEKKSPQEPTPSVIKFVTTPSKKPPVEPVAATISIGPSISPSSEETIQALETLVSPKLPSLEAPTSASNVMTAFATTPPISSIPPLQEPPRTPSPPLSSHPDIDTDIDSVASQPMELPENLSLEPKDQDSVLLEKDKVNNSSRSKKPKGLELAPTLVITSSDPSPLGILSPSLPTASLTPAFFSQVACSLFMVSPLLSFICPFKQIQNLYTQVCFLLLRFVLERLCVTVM
Summary of the method: as §1

[16] = biological target: T10, ETV2 (Homo sapiens, UniProt O00321 1-342); conditions: protein: recombinant; tags: N-terminal GST; dsDNA, one strand shown
T10 sequence: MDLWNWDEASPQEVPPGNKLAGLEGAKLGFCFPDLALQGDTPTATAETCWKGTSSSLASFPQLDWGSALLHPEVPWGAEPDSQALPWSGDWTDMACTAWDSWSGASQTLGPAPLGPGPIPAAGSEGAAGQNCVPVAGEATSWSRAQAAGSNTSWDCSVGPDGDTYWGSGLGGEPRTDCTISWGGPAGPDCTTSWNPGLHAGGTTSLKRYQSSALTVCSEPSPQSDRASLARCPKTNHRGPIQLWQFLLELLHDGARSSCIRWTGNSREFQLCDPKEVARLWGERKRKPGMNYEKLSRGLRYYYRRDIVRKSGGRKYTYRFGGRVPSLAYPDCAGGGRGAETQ
Summary of the method: as §1

[17] = biological target: CRX (Homo sapiens, UniProt O43186 1-299); conditions: protein: recombinant; tags: N-terminal GST; dsDNA, one strand shown
CRX, sequence (O43186 whole entry): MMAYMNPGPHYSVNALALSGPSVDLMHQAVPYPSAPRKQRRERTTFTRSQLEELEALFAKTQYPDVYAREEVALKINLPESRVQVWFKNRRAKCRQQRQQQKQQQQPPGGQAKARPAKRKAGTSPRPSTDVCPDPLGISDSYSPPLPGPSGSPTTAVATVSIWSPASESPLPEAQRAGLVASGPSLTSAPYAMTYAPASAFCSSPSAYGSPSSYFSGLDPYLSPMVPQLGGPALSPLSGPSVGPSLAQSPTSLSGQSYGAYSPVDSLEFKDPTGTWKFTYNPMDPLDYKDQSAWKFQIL
Summary of the method: as §1

[18] = biological target: ETV1 (Homo sapiens, UniProt P50549 1-477); conditions: protein: recombinant; tags: N-terminal GST; dsDNA, one strand shown
ETV1, sequence (P50549 whole entry): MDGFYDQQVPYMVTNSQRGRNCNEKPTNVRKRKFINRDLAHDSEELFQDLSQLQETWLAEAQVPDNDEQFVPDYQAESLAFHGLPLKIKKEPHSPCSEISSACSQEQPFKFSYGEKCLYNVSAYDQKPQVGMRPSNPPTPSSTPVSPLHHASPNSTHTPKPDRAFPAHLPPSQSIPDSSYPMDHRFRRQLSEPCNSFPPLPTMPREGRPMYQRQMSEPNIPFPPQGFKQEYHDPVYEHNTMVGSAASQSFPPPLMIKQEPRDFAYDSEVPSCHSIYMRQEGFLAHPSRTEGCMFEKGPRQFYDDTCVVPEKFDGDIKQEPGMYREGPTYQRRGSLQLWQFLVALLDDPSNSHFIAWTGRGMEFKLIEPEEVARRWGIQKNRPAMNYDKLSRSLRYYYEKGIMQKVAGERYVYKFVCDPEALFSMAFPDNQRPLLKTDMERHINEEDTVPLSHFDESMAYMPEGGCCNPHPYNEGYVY
Summary of the method: as §1

TCGCAA
binding signal [1]: 1.21 fold enrichment (6-mer frequency, TF over GST control)
binding signal [2]: 1.22 fold enrichment (6-mer frequency, TF over GST control)
binding signal [3]: 1.19 fold enrichment (6-mer frequency, TF over GST control)
binding signal [4]: 1.16 fold enrichment (6-mer frequency, TF over GST control)
binding signal [5]: 1.19 fold enrichment (6-mer frequency, TF over GST control)
binding signal [6]: 1.18 fold enrichment (6-mer frequency, TF over GST control)
binding signal [7]: 1.03 fold enrichment (6-mer frequency, TF over GST control)
binding signal [8]: 1.08 fold enrichment (6-mer frequency, TF over GST control)
binding signal [9]: 1.06 fold enrichment (6-mer frequency, TF over GST control)
binding signal [10]: 1.11 fold enrichment (6-mer frequency, TF over GST control)
binding signal [11]: 1.06 fold enrichment (6-mer frequency, TF over GST control)
binding signal [12]: 1.22 fold enrichment (6-mer frequency, TF over GST control)
binding signal [13]: 1.32 fold enrichment (6-mer frequency, TF over GST control)
binding signal [14]: 1.15 fold enrichment (6-mer frequency, TF over GST control)
binding signal [15]: 1.03 fold enrichment (6-mer frequency, TF over GST control)
binding signal [16]: 1.18 fold enrichment (6-mer frequency, TF over GST control)
binding signal [17]: 1.05 fold enrichment (6-mer frequency, TF over GST control)
binding signal [18]: 1.1 fold enrichment (6-mer frequency, TF over GST control)

From publication PMC7862700, “An all-to-all approach to the identification of sequence-specific readers for epigenetic DNA modifications on cytosine”
